This note sets out measurements from PubChem BioAssay (NCATS).

Molecules are shown by their SMILES. Results filed as inconclusive are left out. Unmarked numbers belong to inactive results. Active and inactive are the calls of the source. The call rests on the fitted dose curve; in most records, active means well fitted curve in the direction sought with a large enough effect; inconclusive means small, poorly fitted or top-dose-only effect, or another doubt; inactive means no such curve, though single readings can be large; an effect the other way counts as inactive or inconclusive.

Test [1] relates to C33A. Kind of test: Primary qHTS to identify gynecologic anti-cancer compounds using libraries of approved drugs and bioactive compounds (AID 1345084). Further: nearly all actives have a fitted effect of over 55% in size. The conditions noted are these: Gynecologic cancer cell panel viability, ATPlite luminescence, 48 h; series mostly up to 57.5 µM. Summed up: (§1)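 In this quantitative HTS, cell killing is estimated from loss of ATP-dependent luciferase light. Cells see five compound concentrations over a 48 h exposure.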
In general terms: In qHTS, concentration-response curves come from the screen itself.

Test [2] relates to CAOV3. The description is as above. The conditions noted are these: Gynecologic cancer cell panel viability, ATPlite luminescence, 48 h; series mostly up to 57.5 µM. Put shortly: as §1
On the technique in general: Cellular ATP, detected with luciferase, serves as a proxy for viable cell number.

The subject of test [3] is Es-2. The test is described as above. To be noted: Gynecologic cancer cell panel viability, ATPlite luminescence, 48 h; series mostly up to 57.5 µM. Put shortly:
as §1

Test [4] concerns HeLa. The description is as above. The conditions noted are these: Gynecologic cancer cell panel viability, ATPlite luminescence, 48 h; series mostly up to 57.5 µM. Put shortly: as §1
The test system of test [5] is Hek293T. The test is described as above. To be noted: Gynecologic cancer cell panel viability, ATPlite luminescence, 48 h, control line for the selectivity index; series mostly up to 57.5 µM. Summed up:
as §1

The test system of test [6] is JEG-3. The description is as above. The conditions noted are these: Gynecologic cancer cell panel viability, ATPlite luminescence, 48 h; series mostly up to 57.5 µM. Summed up: as §1
The test system of test [7] is OV90. The description is as above. To be noted: Gynecologic cancer cell panel viability, ATPlite luminescence, 48 h; series mostly up to 57.5 µM. Put shortly:
as §1

Test [8] relates to PA-1. The test is described as above. The conditions noted are these: Gynecologic cancer cell panel viability, ATPlite luminescence, 48 h; series mostly up to 57.5 µM. Summed up:
as §1

Test [9] concerns Tov-21-G. The description is as above. To be noted: Gynecologic cancer cell panel viability, ATPlite luminescence, 48 h; series mostly up to 57.5 µM. Put shortly: as §1
The subject of test [10] is Tov112D. The description is as above. To be noted: Gynecologic cancer cell panel viability, ATPlite luminescence, 48 h; series mostly up to 57.5 µM. Summed up:
as §1

Test [11] has as its system CASKI. Described as above. The conditions noted are these: Gynecologic cancer cell panel viability, ATPlite luminescence, 48 h; series mostly up to 57.5 µM. Summed up:
as §1

Test [12] concerns SKOV3. The test is described as above. The conditions noted are these: Gynecologic cancer cell panel viability, ATPlite luminescence, 48 h; series mostly up to 57.5 µM. Summed up: as §1
Test [13] can be described thus: qHTS assay to identify inhibitors of the type 1 interferon - major histocompatibility complex class I in skeletal muscle: Counter screen cell viability and HiBit confirmation (AID 1347412). Further: nearly all actives have a fitted effect of over 60% in size. The conditions noted are these: iHSKM muscle cells + IFN-b, HiBiT or CellTiter-Glo, 24 h. Summed up: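 CRISPR HLA-B*08:01-HiBit immortalized human myoblasts (C25cl48) stimulated with 4 ng/ml IFN-beta and compounds (12-point 1:3, top 46 uM final) for 24 h at 37 C. Duplicate plates read by HiBit lytic luminescence or CellTiter Glo ATP.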
On the % scale 0 is the no-effect control and ±100 the full control effect; potency means the concentration at half of the fitted maximal effect.

As for `Cc1cc(C(=O)N2Cc3cnn(C)c3Nc3ccccc32)ccc1CNC(=O)N1CCC[C@H]1C(=S)N1CCCN(C)CC1`, the Potency entry in [1], in test [2], in test [3], in test [4], in test [5] and in test [6] was “inactive” each time. Also, the Potency result in test [7], in test [8], in test [9] and in test [10] was “inactive” in each case.

With `COc1cc(O)cc(C)c1C(=O)O[C@@H]1[C@H](O)[C@@H](CO)O[C@H]1n1ccc(=O)[nH]c1=O`, the Potency result in [1], in test [2], in [11], in test [4], in test [6] and in [7] was “inactive” each time. Further, the Potency result in [12] and in test [10] was “inactive” throughout. In test [8], the Potency was 3.98 µM (active).

Consider `Cc1ccc(-c2ccc3ncc4c(c3n2)n(C2CCN(C(=O)[C@H](C)O)CC2)c(=O)n4C)cn1`, for which the Potency in test [1] was 0.282 µM (active); in test [2], 708 nM (active); in test [11], 794 nM (active); in test [4] it was 1 µM (active); in [5] it was 0.355 µM (active); in test [6], 7.08 µM (active). Further, the values for the Potency in test [8], in test [12] and in [10] were 0.631 µM (active), 1.41 µM (active) and 0.0891 µM (active), respectively.

As to `CC(C)c1cccc2c(-c3ccccc3)cc(-c3ccc(-c4ccc(C(=O)O)cc4)[nH]3)nc12`, the Potency result in [1], in test [2], in test [3], in test [4], in [5] and in test [6] was “inactive” in each case. The Potency result in test [7], in test [8] and in test [12] was “inactive” in each case.

`CC1(C)CC[C@@]2(C(=O)O[C@@H]3O[C@H](CO)[C@@H](O)[C@H](O)[C@H]3O)C(C1)C1=CCC3[C@@]4(C)CC[C@@H](O[C@@H]5O[C@H](C(=O)O)[C@@H](O[C@@H]6OC[C@@H](O)[C@H](O)[C@H]6O)[C@H](O[C@@H]6OC[C@](O)(CO)[C@H]6O)[C@H]5O)C(C)(C)C4CC[C@@]3(C)[C@]1(C)C[C@H]2O` (stereo not given in full): the activity change, negative = cytotoxicity in test [1] was -0.239% [at 11.6 µM]; in [2] it was -43.7% [at 11.6 µM]; in test [11] it was -25.1% [at 11.6 µM]; in test [3] it was -7.12% [at 11.6 µM]; in test [5], 3.52% [at 11.6 µM]; in test [6], -1.03% [at 11.6 µM]. Also, the activity change, negative = cytotoxicity in [7] is -1.26% [at 11.6 µM]; in test [8], -34.8% [at 11.6 µM]; in test [12] it was -2.96% [at 11.6 µM]; in test [10], -29.7% [at 11.6 µM].

On to `CNC(=O)c1ccccc1Nc1cc(Nc2ccc(N3CCOCC3)cc2OC)ncc1C(F)(F)F`, for which the Potency entry in test [1], in [2], in [11], in test [3], in test [5] and in test [6] was “inactive” in each case. The Potency entry in test [7], in test [12] and in [10] was “inactive” throughout. In test [8], the Potency is 15.8 µM (active).

Turning to `CC(=O)O[C@@](C)(C(=O)/C=C/C(C)(C)O)[C@H]1[C@H](O)C[C@@]2(C)[C@@H]3CC=C4[C@@H](C=C(O)C(=O)C4(C)C)[C@]3(C)C(=O)C[C@]12C`, the Potency entry in test [1] and in test [6] was “inactive” throughout. Moreover, the Potency in test [2] is 282 nM (active); in test [11] it was 4470 nM (active); in test [4], 2.51 µM (active); in [7] it was 4.47 µM (active); in [8] it was 11.2 µM (active); in [9], 2.82 µM (active).

With `COc1ccc(Oc2cc(C)c(-c3csc(NC(=O)c4ccncc4)n3)c(C)c2)cc1`, the Potency result in [1], in test [2] and in test [10] was “inactive” each time. Further, the results for the Potency in test [11] and in test [12] were 891 nM (active) and 1 µM (active), respectively.

On to `C=C(C(=O)OC)C1C(O)CC2(C)C(O)CCC(=O)C2C1O` (stereo not given), for which the Potency entry in test [1], in [2], in test [11], in test [5], in [6] and in test [7] was “inactive” in each case.

Turning to `N#Cc1ccc(-c2cnc3[nH]cc(NC(=O)c4cccnc4)c3c2)cc1`, the Potency entry in test [1], in test [2], in [11], in [5], in test [6] and in test [10] was “inactive” throughout.

As to `Cc1cnc(Nc2ccc(F)cc2Cl)nc1-c1c[nH]c(C(=O)NC(CO)c2cccc(Cl)c2)c1` (stereo not given), the Potency entry in test [1], in test [2], in test [11], in test [3], in test [5] and in test [6] was “inactive” in each case. Besides, the Potency result in [12] and in test [10] was “inactive” throughout. Besides, in [8], the Potency was 8.91 µM (active).

For the compound `COc1cc2c(cc1OC)N1C(=O)C[C@]34C=CCN5CC[C@@H]2[C@@H](CC3)[C@]514`, the Potency result in [1], in [2], in test [3], in [4], in test [5] and in [6] was “inactive” each time. In addition, the Potency result in test [7], in [8], in [12], in test [9] and in [10] was “inactive” throughout.

`CC[C@@H](N)CNc1ccnc(-c2cc(-c3cnn(C)c3)ccc2O)n1`: the Potency in test [1] was 8.91 µM (active); in test [11] it was 3980 nM (active); in [3], 20 µM (active); in test [5], 11.2 µM (active); in [6], 12.6 µM (active); in test [8], 7.94 µM (active). The Potency in [9] is 8.91 µM (active); in test [10] it was 10 µM (active). Further, the Potency entry in [2] was “inactive”.

Take `Cc1ncc(CCCN(C)C)cc1Nc1ncc2c(n1)-c1ccc(C(F)(F)F)cc1NC(=S)C2`: the Potency result in test [1], in [2], in [11], in test [6] and in [9] was “inactive” each time.

For the compound `CC1=CC2C(CC1OC1OC(CO)C(O)C(O)C1O)C(C)CC(=O)C2C(C)C` (stereo not given), the Potency entry in test [1], in test [2], in test [3], in test [4], in [5] and in [6] was “inactive” each time. The Potency result in [7], in test [8], in test [12], in test [9] and in test [10] was “inactive” throughout.

Take `COCCN1CCN(Cc2ccc(-c3n[nH]c4c3C(=O)c3c(NC(=O)NN5CCOCC5)cccc3-4)cc2)CC1`: the Potency entry in test [1], in test [2], in [6] and in test [7] was “inactive” in each case. For the same compound, the Potency in test [11] was 282 nM (active); in test [3] it was 0.316 µM (active); in [5], 0.178 µM (active); in [8] it was 0.251 µM (active); in [9], 0.282 µM (active); in test [10] it was 0.316 µM (active). Also, the Potency in test [13] (HiBiT) was 70.1 nM (active). Besides, in test [13] (Viability, at 45.9 µM (top of the series)), the activity change, negative = inhibition is 44.8%.

On to `NC(=O)c1cnc(NCCc2ccc(O)c(Cl)c2)nc1NCc1ccccc1`, for which the Potency result in test [1], in test [2], in test [6] and in test [7] was “inactive” each time. The Potency is 15.8 µM (active) in test [3]; 25.1 µM (active) in [4]; 20 µM (active) in test [5]; 10 µM (active) in test [8]; 7.94 µM (active) in test [9]; 12.6 µM (active) in test [10].

As to `CC1(C)CC[C@]2(C(=O)O[C@@H]3O[C@H](CO)[C@@H](O)[C@H](O)[C@H]3O)CC[C@]3(C)C(=CCC4[C@@]5(C)C[C@@H](O)[C@H](O)[C@@](C)(CO)C5CC[C@]43C)C2[C@@H]1O` (stereo not given in full), the Potency result in test [1], in test [2], in test [11], in [4], in test [5] and in test [6] was “inactive” each time. Moreover, the Potency result in test [7], in [8], in [12], in test [9] and in test [10] was “inactive” each time.
